# Test results reported in PubChem BioAssay (Tox21).
# Where “and” joins values, the source holds several entries; their conditions need not be identical. Equal values may be shown once. Results filed as inconclusive are left out. Entries that show only a call come without a potency. More than one record can exist for a structure, and the calls need not agree. Calls of active or inactive are those of the source. Unless noted, the call rests on the fitted dose curve; in most records, active means well fitted curve in the direction sought with a large enough effect in the repeat runs; inconclusive means weak or mixed curves; inactive means no such curve, though single readings can be large; an effect the other way counts as inactive or inconclusive.
# Tested on: not listed separately
# Assay: qHTS assay to identify small molecule agonists of the estrogen receptor beta (ER-beta) signaling pathway - cell viability counter screen (AID 1259380); further: nearly all actives have a fitted effect of over 30% in size; further: potency means the concentration at half of the fitted maximal effect
# Settings: ER-beta-bla HEK293T viability, CellTiter-Glo luminescence, 16 h; series mostly up to 92.4 µM
# Summary of the method: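 Cells used were ER-beta-UAS-bla HEK293T in medium with 2% charcoal-stripped FBS. They were treated for 16 hr at 37C. Viability came from CellTiter-Glo luminescence.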
row,SMILES,Potency
1,Cc1noc(NS(=O)(=O)c2ccc(N)cc2)c1C,inactive
2,CC(C)(Oc1ccc(C2CC2(Cl)Cl)cc1)C(=O)O (configuration not stated),inactive
3,CCCC(CCC)C(=O)O,inactive
4,OC(Cn1cncn1)(Cn1cncn1)c1ccc(F)cc1F,inactive
5,CCCCC1C(=O)N(c2ccccc2)N(c2ccccc2)C1=O,inactive
6,O=c1cc[nH]c(=S)[nH]1,inactive
7,CC(C)[C@@H]1CC[C@@H](C)C[C@H]1O,inactive
8,Cc1cc(=O)n(-c2ccccc2)n1C,inactive
9,NC(=O)c1ccccc1O,inactive
10,NNC(=O)c1ccncc1,inactive
11,CCCNC(=O)NS(=O)(=O)c1ccc(Cl)cc1,inactive
12,NC(N)=O,inactive
13,CCCC(O)C(CC)CO (configuration not stated),inactive
14,CCCCC(CC)COC(=O)/C=C/c1ccc(OC)cc1 (configuration not stated),inactive
15,NS(=O)(=O)c1cc(C(=O)O)c(NCc2ccco2)cc1Cl,inactive
16,Nc1ccc(C(=O)O)cc1,inactive
17,O=C(O)CCCCC(=O)O,inactive
18,CCCN(CCC)S(=O)(=O)c1ccc(C(=O)O)cc1,inactive

row,SMILES,Potency
1,NC(N)=NC(=O)c1nc(Cl)c(N)nc1N,inactive
2,Cc1ccc(O)cc1,inactive
3,NC(=O)c1cnccn1,inactive and 33.5 µM (active)
4,C1N2CN3CN1CN(C2)C3,inactive
5,C[C@]12C=CC(=O)C=C1CC[C@@H]1[C@@H]2[C@@H](O)C[C@@]2(C)[C@H]1CC[C@]2(O)C(=O)CO,inactive
6,Nc1ccn([C@H]2CC[C@@H](CO)O2)c(=O)n1,inactive
7,CC1(C)[C@@H]2CC[C@@]1(C)C(=O)C2,inactive
8,O=C(c1ccccc1)c1ccccc1,inactive
9,Nc1ccc(O)c(C(=O)O)c1,inactive
10,COc1ccc2[nH]cc(CCNC(C)=O)c2c1,inactive
11,Cc1ccc(S(=O)(=O)NC(=O)NN2CCCCCC2)cc1,inactive
12,Cc1ccc(C)c(OCCCC(C)(C)C(=O)O)c1,inactive
13,Nc1ccc(S(=O)(=O)c2ccc(N)cc2)cc1,inactive
14,Oc1ccc(/C=C/c2cc(O)cc(O)c2)cc1,inactive
15,CC(=O)Nc1nnc(S(N)(=O)=O)s1,inactive
16,CC(=O)NS(=O)(=O)c1ccc(N)cc1,inactive
17,Cn1cc[nH]c1=S,inactive
18,O=c1ccc2ccccc2o1,inactive

# Biological target: Androgen receptor (Homo sapiens) (UniProt P10275)
# Sequence (P10275 whole entry, looked up): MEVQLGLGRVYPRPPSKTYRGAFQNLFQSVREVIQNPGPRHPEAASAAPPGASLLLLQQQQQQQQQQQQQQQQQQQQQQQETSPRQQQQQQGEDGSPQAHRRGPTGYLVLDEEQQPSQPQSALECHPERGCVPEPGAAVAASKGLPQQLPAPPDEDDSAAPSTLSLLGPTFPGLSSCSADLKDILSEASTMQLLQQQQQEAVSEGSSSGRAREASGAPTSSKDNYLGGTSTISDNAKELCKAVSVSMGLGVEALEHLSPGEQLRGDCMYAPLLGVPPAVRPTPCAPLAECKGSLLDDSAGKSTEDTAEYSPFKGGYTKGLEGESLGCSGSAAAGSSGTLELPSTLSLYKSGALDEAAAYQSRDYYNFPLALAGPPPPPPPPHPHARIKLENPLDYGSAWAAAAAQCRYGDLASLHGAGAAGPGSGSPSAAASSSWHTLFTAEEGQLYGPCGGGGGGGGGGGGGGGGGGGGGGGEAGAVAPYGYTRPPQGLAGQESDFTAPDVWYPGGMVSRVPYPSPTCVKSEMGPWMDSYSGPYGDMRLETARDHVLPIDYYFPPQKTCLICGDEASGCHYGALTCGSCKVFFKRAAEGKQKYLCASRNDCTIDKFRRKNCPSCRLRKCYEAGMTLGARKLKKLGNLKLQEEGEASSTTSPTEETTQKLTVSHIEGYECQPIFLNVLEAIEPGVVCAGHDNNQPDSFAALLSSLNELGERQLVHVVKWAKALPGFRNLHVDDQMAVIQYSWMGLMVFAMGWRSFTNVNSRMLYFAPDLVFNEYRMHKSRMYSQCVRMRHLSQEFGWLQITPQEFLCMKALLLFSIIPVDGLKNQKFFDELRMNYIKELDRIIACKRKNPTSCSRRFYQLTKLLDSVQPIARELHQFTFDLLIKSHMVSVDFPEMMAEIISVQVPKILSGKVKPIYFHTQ
# Assay: qHTS assay to identify small molecule agonists of the androgen receptor (AR) signaling pathway in the presence of an antagonist (AID 1259381; calls by dose curve; further: nearly all actives have a fitted effect of over 15% in size; further: potency means the concentration at half of the fitted maximal effect)
# Settings: MDA-kb2 MMTV-luciferase, AR agonist + nilutamide, 16 h; series mostly up to 92.4 µM
# Summary of the method: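 Using human MDA-kb2 cells with an MMTV promoter–luciferase construct (AR and GR response elements), agonist activity is scored under 3.0uM nilutamide (final) co-treatment; 16hr incubation, 37C, luminescence readout via ONE-Glo.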
row,SMILES,Potency
1,CC(C)(Oc1ccc(C2CC2(Cl)Cl)cc1)C(=O)O (configuration not stated),inactive
2,CC(C)[C@@H]1CC[C@@H](C)C[C@H]1O,inactive
3,Cc1cc(=O)n(-c2ccccc2)n1C,inactive
4,CCCCC(CC)COC(=O)/C=C/c1ccc(OC)cc1 (configuration not stated),inactive
5,CCCN(CCC)S(=O)(=O)c1ccc(C(=O)O)cc1,inactive
6,Cc1ccc(O)cc1,inactive
7,C1N2CN3CN1CN(C2)C3,inactive
8,O=C(c1ccccc1)c1ccccc1,inactive
9,Cc1ccc(C)c(OCCCC(C)(C)C(=O)O)c1,inactive
10,Oc1ccc(/C=C/c2cc(O)cc(O)c2)cc1,1.95 µM (active)

# Tested on: not listed separately
# Assay: qHTS assay to identify small molecule antagonists of the estrogen receptor beta (ER-beta) signaling pathway - cell viability counter screen (AID 1259382); further: nearly all actives have a fitted effect of over 55% in size
# Settings: ER-beta-UAS-bla HEK293T viability, CellTiter-Glo luminescence, 16 h; series mostly up to 92.4 µM
# Summary of the method: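 Agonist-stimulated (1nM E2) ER-beta-UAS-bla HEK293T cells are incubated with library compounds for 16 hr at 37C. Cell viability is then assessed in the reporter-assay wells by adding CellTiter-Glo and reading luminescence after 30 min.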
row,SMILES,Potency
1,Cc1noc(NS(=O)(=O)c2ccc(N)cc2)c1C,inactive
2,CC(C)(Oc1ccc(C2CC2(Cl)Cl)cc1)C(=O)O (configuration not stated),inactive
3,CCCC(CCC)C(=O)O,inactive
4,OC(Cn1cncn1)(Cn1cncn1)c1ccc(F)cc1F,inactive
5,CCCCC1C(=O)N(c2ccccc2)N(c2ccccc2)C1=O,inactive
6,O=c1cc[nH]c(=S)[nH]1,inactive
7,CC(C)[C@@H]1CC[C@@H](C)C[C@H]1O,inactive
8,Cc1cc(=O)n(-c2ccccc2)n1C,inactive
9,NC(=O)c1ccccc1O,inactive
10,NNC(=O)c1ccncc1,inactive
11,CCCNC(=O)NS(=O)(=O)c1ccc(Cl)cc1,inactive
12,NC(N)=O,inactive
13,CCCC(O)C(CC)CO (configuration not stated),inactive
14,CCCCC(CC)COC(=O)/C=C/c1ccc(OC)cc1 (configuration not stated),inactive
15,NS(=O)(=O)c1cc(C(=O)O)c(NCc2ccco2)cc1Cl,inactive
16,Nc1ccc(C(=O)O)cc1,inactive
17,O=C(O)CCCCC(=O)O,inactive
18,CCCN(CCC)S(=O)(=O)c1ccc(C(=O)O)cc1,inactive

row,SMILES,Potency
1,NC(N)=NC(=O)c1nc(Cl)c(N)nc1N,inactive
2,Cc1ccc(O)cc1,inactive
3,NC(=O)c1cnccn1,inactive
4,C1N2CN3CN1CN(C2)C3,inactive
5,C[C@]12C=CC(=O)C=C1CC[C@@H]1[C@@H]2[C@@H](O)C[C@@]2(C)[C@H]1CC[C@]2(O)C(=O)CO,inactive
6,Nc1ccn([C@H]2CC[C@@H](CO)O2)c(=O)n1,inactive
7,CC1(C)[C@@H]2CC[C@@]1(C)C(=O)C2,inactive
8,O=C(c1ccccc1)c1ccccc1,inactive
9,Nc1ccc(O)c(C(=O)O)c1,inactive
10,COc1ccc2[nH]cc(CCNC(C)=O)c2c1,inactive
11,Cc1ccc(S(=O)(=O)NC(=O)NN2CCCCCC2)cc1,inactive
12,Cc1ccc(C)c(OCCCC(C)(C)C(=O)O)c1,inactive
13,Nc1ccc(S(=O)(=O)c2ccc(N)cc2)cc1,inactive
14,Oc1ccc(/C=C/c2cc(O)cc(O)c2)cc1,inactive
15,CC(=O)Nc1nnc(S(N)(=O)=O)s1,inactive
16,CC(=O)NS(=O)(=O)c1ccc(N)cc1,inactive
17,Cn1cc[nH]c1=S,inactive
18,O=c1ccc2ccccc2o1,inactive
